# Source: PubChem BioAssay (NCATS)
# Records with an inconclusive call do not appear. Calls of active or inactive are those of the source. Calls follow the shape of the dose curve; as a rule, active = well fitted cell-killing curve with a large enough effect; inconclusive = small, poorly fitted or top-dose-only effect, or effect the other way; inactive = flat fitted curve, though single readings scatter.
# Tested on: Tov112D
# Assay: Primary qHTS to identify gynecologic anti-cancer compounds using libraries of approved drugs and bioactive compounds (AID 1345084); also: nearly all actives have a fitted effect of over 55% in size
# Details: Gynecologic cancer cell panel viability, ATPlite luminescence, 48 h; series mostly up to 57.5 µM
# In short: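 In this quantitative HTS, cell killing is estimated from loss of ATP-dependent luciferase light. Cells see five compound concentrations over a 48 h exposure.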
# Potency is read from the fitted curve at half-maximal effect.
row,SMILES,Potency
1,NC(=O)Nc1cc(-c2cccc(F)c2)sc1C(=O)N[C@H]1CCCNC1,1.78 µM (active)
2,Cc1cc(C(=O)N2CCN(c3cccc(Cl)c3)CC2)n(-c2ccccc2)n1,3.98 µM (active)
3,OCCCNc1cc(-c2ccnc(Nc3cccc(Cl)c3)n2)ccn1,0.316 µM (active)
4,O=C(Cc1ccc(-c2ccc(OCCN3CCOCC3)cc2)cn1)NCc1ccccc1,1 µM (active)
5,O=C(Nc1cn[nH]c1-c1nc2ccc(CN3CCOCC3)cc2[nH]1)NC1CC1,11.2 µM (active)
6,O=C(Nc1ncc(-c2cc(C(F)F)nn2-c2c(Cl)cccc2Cl)s1)C1CC1,1.58 µM (active)
7,Cc1cc(Nc2cc(CN3CCOCC3)c3nc(C)c(Cc4ccc(Cl)cc4F)n3n2)n[nH]1,inactive
8,COc1ccc(F)c(F)c1C(=O)c1cnc(NC2CCN(S(C)(=O)=O)CC2)nc1N,7.94 µM (active)
9,Nc1ncnc2c1c(-c1cnc3[nH]ccc3c1)nn2C1CCCC1,5.01 µM (active)
10,N#CCNC(=O)c1ccc(-c2ccnc(Nc3ccc(N4CCOCC4)cc3)n2)cc1,inactive
11,COc1cccc2nc(-c3cccs3)nc(NN3C(=O)C=C(C)C3=O)c12,0.891 µM (active)
12,Cc1ccc(C(=O)Nc2ccc(CN3CCN(C)CC3)c(C(F)(F)F)c2)cc1C#Cc1cnc2cccnn12,7.94 µM (active)
13,COc1cc2c(Nc3ccc(NC(=O)c4ccccc4)cc3)ncnc2cc1OCCCN1CCOCC1,inactive
14,Cc1coc2c1C(=O)C(=O)c1c-2ccc2c1CCCC2(C)C,inactive
15,CC[C@@]1(O)C(=O)OCc2c1cc1n(c2=O)Cc2cc3cc(O)ccc3nc2-1,0.0794 µM (active)
